Here are results for 23 compounds from the supplement of paper PMC7380943.

Experiment [1] has as its system CLZ3 (HCA2 human fibroblast dual HR-NHEJ reporter). Kind of experiment: NHEJ repair efficiency (GFP+ cells) relative to control (log10 fold); higher = more non-homologous end joining. Particulars: 5 µM; doxycycline 0.5 ug/mL.
Experiment [2] has the same test system. Kind of experiment: HR repair efficiency (tdTomato+ cells) relative to control (log10 fold); higher = more homologous recombination. The conditions noted are these: 5 µM; doxycycline 0.5 ug/mL.
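Wherever HR repair efficiency (tdTomato+ cells) relative to control is given: compound given one day before doxycycline, which switches on I-SceI endonuclease expression to create double-strand breaks within the integrated reporter.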
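Wherever NHEJ repair efficiency (GFP+ cells) relative to control is given: compound given one day ahead of doxycycline, which switches on I-SceI endonuclease to cut the chromosomally integrated reporter and create DSBs.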

With `O=C1/C(=C2\Nc3ccccc3C2=O)Nc2ccccc21` [Indigotin], the “NHEJ repair efficiency (log10)” value in experiment [1] stood at 0.00962. For the same compound, the “HR repair efficiency (log10)” value in experiment [2] was -0.105.

Take `CC(CC(=O)C[C@@H](C)[C@H]1CC(=O)[C@@]2(C)C3=C(C(=O)[C@@H](O)[C@]12C)[C@@]1(C)CC[C@H](O)C(C)(C)[C@@H]1C[C@@H]3O)C(=O)O` (stereo partly specified) [Ganoderic Acid G]: in experiment [1], the “NHEJ repair efficiency (log10)” value came to 0.055. Further, the “HR repair efficiency (log10)” value in experiment [2] was 0.106.

For the compound `O=c1oc2c(O)c(O)cc3c(=O)oc4c(O)c(O)cc1c4c23` [Ellagic acid], the “NHEJ repair efficiency (log10)” value in experiment [1] worked out at 0.0142. For the same compound, the “HR repair efficiency (log10)” value in experiment [2] was -0.0224.

Consider `COc1cc2ccc(=O)oc2c(O[C@@H]2O[C@H](CO)[C@@H](O)[C@H](O)[C@H]2O)c1O` [Fraxin;Fraxoside; Paviin], for which the “NHEJ repair efficiency (log10)” value in experiment [1] amounted to 0.0655. For the same compound, the “HR repair efficiency (log10)” value in experiment [2] came to 0.0876.

Consider `CC1(C)CC[C@]2(C(=O)O)CC[C@]3(C)C(=CC[C@@H]4[C@@]5(C)CC[C@H](O[C@@H]6O[C@H](C(=O)O)[C@@H](O)[C@H](O[C@@H]7OC[C@@H](O)[C@H](O)[C@H]7O)[C@H]6O)C(C)(C)[C@@H]5CC[C@]43C)[C@@H]2C1` [Momordin Ic], for which the “NHEJ repair efficiency (log10)” value in experiment [1] is 0.0282. Also, the “HR repair efficiency (log10)” value in experiment [2] was -0.203.

As to `Cc1cc(O)c2c(c1)C(=O)c1cc(O)cc(O)c1C2=O` [Emodin], the “NHEJ repair efficiency (log10)” value in experiment [1] is -0.0237. In experiment [2], the “HR repair efficiency (log10)” value was 0.049.

For the compound `O=C(O)/C=C/c1ccc(O)c(O)c1` [Caffeic Acid], in experiment [1], the “NHEJ repair efficiency (log10)” value amounted to 0.0711. In experiment [2], the “HR repair efficiency (log10)” value worked out at 0.156.

As for `C[C@@H]1O[C@@H](Oc2c(-c3cc(O)c(O)c(O)c3)oc3cc(O)cc(O)c3c2=O)[C@H](O)[C@H](O)[C@H]1O` [Myricetrin], the “NHEJ repair efficiency (log10)” value in experiment [1] amounted to 0.0716. The “HR repair efficiency (log10)” value in experiment [2] was -0.0586.

In the case of `CC(C)=CC(O)C/C(C)=C/COc1c2ccoc2cc2oc(=O)ccc12` (stereo unspecified) [Notopterol], the “NHEJ repair efficiency (log10)” value in experiment [1] is 0.0643. The “HR repair efficiency (log10)” value in experiment [2] was 0.151.

With `O=C(/C=C/c1ccc(O)c(O)c1)O[C@H](C(=O)O)[C@H](OC(=O)/C=C/c1ccc(O)c(O)c1)C(=O)O` [Chicoric Acid], in experiment [1], the “NHEJ repair efficiency (log10)” value is 0.0111. The “HR repair efficiency (log10)” value in experiment [2] stood at 0.107.

Turning to `O=C(/C=C/C=C/c1ccc2c(c1)OCO2)N1CCCCC1` [Piperine], the “NHEJ repair efficiency (log10)” value in experiment [1] was 0.0542. Moreover, the “HR repair efficiency (log10)” value in experiment [2] is 0.0832.

For `O=Cc1ccc(CO)o1` [5-Hydroxymethylfurfural], in experiment [1], the “NHEJ repair efficiency (log10)” value is -0.214. Besides, the “HR repair efficiency (log10)” value in experiment [2] is 0.0126.

Turning to `O=C(/C=C/c1ccc(O)c(O)c1)O[C@H]1[C@H](O)C[C@](O)(C(=O)O)C[C@H]1O` [Cryptochlorogenic Acid], in experiment [1], the “NHEJ repair efficiency (log10)” value turned out to be 0.102. Moreover, in experiment [2], the “HR repair efficiency (log10)” value came out at 0.168.

`O=C1Nc2ccccc2/C1=C1/Nc2ccccc2C1=O` [Indirubin]: the “NHEJ repair efficiency (log10)” value in experiment [1] was -0.0691. In addition, in experiment [2], the “HR repair efficiency (log10)” value is -0.00679.

Take `COc1cc2ccc(=O)oc2c(O)c1O` [Fraxetin]: the “NHEJ repair efficiency (log10)” value in experiment [1] is 0.113. Also, in experiment [2], the “HR repair efficiency (log10)” value stood at 0.272.

As to `C[C@H]1[C@H](C)CC[C@]2(C(=O)O[C@@H]3O[C@H](CO[C@@H]4O[C@H](CO)[C@@H](O[C@@H]5O[C@@H](C)[C@H](O)[C@@H](O)[C@H]5O)[C@H](O)[C@H]4O)[C@@H](O)[C@H](O)[C@H]3O)CC[C@]3(C)C(=CC[C@@H]4[C@@]5(C)C[C@@H](O)[C@H](O)[C@@](C)(CO)[C@@H]5[C@H](O)C[C@]43C)[C@H]12` [Madecassoside], the “NHEJ repair efficiency (log10)” value in experiment [1] was determined as 0.0946. For the same compound, the “HR repair efficiency (log10)” value in experiment [2] is 0.19.

As for `Cc1c(S(=O)(=O)O)oc2c1C(=O)C(=O)c1c-2ccc2c1CCCC2(C)C` [Tanshinone Iia Sodium Sulfonate], in experiment [1], the “NHEJ repair efficiency (log10)” value amounted to 0.0248. In experiment [2], the “HR repair efficiency (log10)” value amounted to 0.126.

On to `COc1ccc(-c2oc3c(CC=C(C)C)c(O[C@@H]4O[C@H](CO)[C@@H](O)[C@H](O)[C@H]4O)cc(O)c3c(=O)c2O[C@@H]2O[C@@H](C)[C@H](O)[C@@H](O)[C@H]2O)cc1` [Icariine], for which the “NHEJ repair efficiency (log10)” value in experiment [1] is -0.13. Further, in experiment [2], the “HR repair efficiency (log10)” value is -0.0902.

In the case of `CC(C)(O)CC[C@@H](O)C(C)(O)[C@H]1CC[C@@]2(O)C3=CC(=O)[C@@H]4C[C@@H](O)[C@@H](O)C[C@]4(C)[C@H]3CC[C@]12C` (stereo partly drawn) [Β-Hydroxyecdysone], the “NHEJ repair efficiency (log10)” value in experiment [1] is -0.034. Further, the “HR repair efficiency (log10)” value in experiment [2] is 0.056.

For the compound `CC12CCC(CC1=O)C2(C)C` (stereo unspecified) [Camphor], the “NHEJ repair efficiency (log10)” value in experiment [1] was -0.0599. Moreover, the “HR repair efficiency (log10)” value in experiment [2] is -0.0168.

In the case of `OC[C@H]1O[C@@H](Oc2ccc(O)cc2)[C@H](O)[C@@H](O)[C@@H]1O` [Arbutin], the “NHEJ repair efficiency (log10)” value in experiment [1] was -0.0725. Moreover, in experiment [2], the “HR repair efficiency (log10)” value was 0.0689.

On to `CC(=O)OC(C)C(C)C(=O)OCC12C3CC(C)(C)[C@H](O[C@@H]1C[C@]1(C)C3=CCC3C4(C)CCC(O[C@@H]5O[C@H](C(=O)O)[C@@H](O[C@H]6O[C@H](CO)[C@@H](O)[C@H](O)[C@H]6O)[C@H](O)[C@H]5O[C@@H]5OC[C@@H](O)[C@H](O)[C@H]5O)[C@](C)(CO)C4CCC31C)C2O` (stereo partly specified) [Sodium Aescinate], for which the “NHEJ repair efficiency (log10)” value in experiment [1] amounted to 0.101. In addition, the “HR repair efficiency (log10)” value in experiment [2] was determined as 0.0537.

On to `COc1cc(C[C@@H](CO[C@@H]2O[C@H](CO)[C@@H](O)[C@H](O)[C@H]2O)[C@H](CO[C@@H]2O[C@H](CO)[C@@H](O)[C@H](O)[C@H]2O)Cc2ccc(O)c(OC)c2)ccc1O` [Secoisolariciresinol Diglycoside], for which the “NHEJ repair efficiency (log10)” value in experiment [1] was determined as 0.00786. For the same compound, in experiment [2], the “HR repair efficiency (log10)” value came out at 0.0805.
